Source: PubChem BioAssay (Tox21)
Results filed as inconclusive are left out. Active and inactive are the calls of the source. Calls come from the whole dose curve; as a rule, active = well fitted activation curve with a large enough effect in the repeat runs; inconclusive = weak or mixed curves; inactive = no such curve, though single readings can be large or run the other way.

Each molecule was assayed against Aryl hydrocarbon receptor (Homo sapiens) (UniProt P35869) (assay: qHTS assay to identify small molecule that activate the aryl hydrocarbon receptor (AhR) signaling pathway (AID 743085; note: nearly all actives have a fitted effect of over 15% in size;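 for activation: HG2L7.5c1 human HepG2 liver cells with stably integrated DRE-driven firefly reporter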)). Settings: HepG2 AhR-luc (HG2L7.5c1), luciferase, 24 h; series mostly up to 70.3 µM; activation: at the top concentration.
From the text: U.S. Tox21 Program National Center for Advancing Translational Sciences [NCATS] NIH Chemical Genomics Center [NCGC] U.S. Environmental Protection Agency [EPA] National Institutes of Environmental Health Sciences [NIEHS] National Toxicology Program [NTP] U.S. Food and Drug Administration [FDA] Tox21 Assay overview: The Aryl hydrocarbon Receptor (AhR), a member of the family of basic helix-loop-helix transcription factors, is crucial to adaptive responses to environmental changes. AhR mediates cellular responses to environmental pollutants such as aromatic hydrocarbons through induction of phase I and II enzymes but also interacts with other nuclear receptor signaling pathways. A cell based HepG2-AhR-luc assay (HG2L7.5c1 cell line, developed by Dr. Michael S. Denison, University of California at Davis, was used to assess the activation of AhR. HepG2 (human hepatocellular carcinoma) cells were stably transfected with an Ah receptor-responsive firefly luciferase reporter gene plasmid containing 20 dioxin responsive elements and luciferase reporter gene. Increased luciferase activity can be used to identify the compounds that induce AhR activation.
Tox21 Assay Protocol Summary: 4000 cells in 5 uL/well were dispensed into white wall/solid bottom 1536-well plates using a Multidrop Combi (Thermo Fisher Scientific Inc., Waltham, MA) dispenser. After the assay plates were incubated at 37C for 5 h, 23 nL of compound or DMSO vehicle was transferred to the assay plates by a pintool station (Kalypsys, San Diego, CA). The plates were incubated at 37C for 24 hr. After 1 ul/well of CellTiter-Fluor reagent (Promega, Madison, WI) was added into the assay plates using a Flying Reagent Dispenser (FRD) (Aurora Discovery, CA), the assay plates were incubated at 37C for 30 min. The fluorescence intensity in the plates was measured using a ViewLux plate reader (PerkinElmer, Shelton, CT), followed by the addition of 4 uL of ONE-Glo Luciferase Assay reagent (Promega) using an FRD (Aurora Discovery). After the assay plates were incubated at room temperature for 30 min, luminescence intensity was measured using a ViewLux plate reader (Perkin Elmer).
% is set by controls: 0 for no effect and ±100 for the full control effect; potency is the fitted concentration of half-maximal effect.

Chain of Aryl hydrocarbon receptor (Homo sapiens) (P35869 whole entry, looked up): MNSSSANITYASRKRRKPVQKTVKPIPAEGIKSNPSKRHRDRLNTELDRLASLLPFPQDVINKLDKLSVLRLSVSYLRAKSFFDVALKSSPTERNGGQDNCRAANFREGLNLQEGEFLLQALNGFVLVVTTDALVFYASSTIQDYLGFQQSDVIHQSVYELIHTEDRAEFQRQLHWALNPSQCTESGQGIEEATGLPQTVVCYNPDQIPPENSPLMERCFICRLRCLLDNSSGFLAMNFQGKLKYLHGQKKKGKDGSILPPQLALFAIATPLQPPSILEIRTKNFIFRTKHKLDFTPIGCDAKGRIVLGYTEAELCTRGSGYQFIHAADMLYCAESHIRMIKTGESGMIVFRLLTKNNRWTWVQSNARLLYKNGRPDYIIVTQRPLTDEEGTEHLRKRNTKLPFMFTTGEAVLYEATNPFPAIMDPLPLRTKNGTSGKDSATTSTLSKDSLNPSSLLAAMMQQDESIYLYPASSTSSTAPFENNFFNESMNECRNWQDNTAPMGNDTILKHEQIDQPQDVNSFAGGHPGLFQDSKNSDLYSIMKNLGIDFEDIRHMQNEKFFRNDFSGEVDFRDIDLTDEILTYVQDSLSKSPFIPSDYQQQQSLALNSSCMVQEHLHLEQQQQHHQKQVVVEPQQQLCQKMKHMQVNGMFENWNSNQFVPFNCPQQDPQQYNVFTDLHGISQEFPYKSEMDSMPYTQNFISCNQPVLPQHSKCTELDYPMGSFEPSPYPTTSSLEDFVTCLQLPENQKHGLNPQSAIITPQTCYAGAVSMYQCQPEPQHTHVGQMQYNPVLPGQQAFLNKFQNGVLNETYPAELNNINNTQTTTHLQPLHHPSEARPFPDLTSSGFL

Compound | activation | Potency
Cc1ncsc1CCO | -0.41% (inactive) | –
CN1CCN(C2=Nc3cc(Cl)ccc3Nc3ccccc32)CC1 | 3.1% (inactive) | –
CC(C)CCCC(C)CCO (stereo not given) | -0.241% (inactive) | –
CC1(C)[C@H]2CC[C@]1(C)[C@H](O)C2 | – | inactive
CC(Cc1cccc(C(F)(F)F)c1)NCCOC(=O)c1ccccc1 (stereo not given) | -1.23% (inactive) | –
CN(C)CCCOc1nn(Cc2ccccc2)c2ccccc12 | -1.34% [at 32.5 µM] (inactive) | –
CN(C(=O)CCCOc1ccc2[nH]c(=O)ccc2c1)C1CCCCC1 | 5.57% (inactive) | –
CC/C(=C\C(=N/O)C(N)=O)C(C)[N+](=O)[O-] (stereo not given) | 7.44% (inactive) | –
CC1(C)CCC(C)(C)c2cc(NC(=O)c3ccc(C(=O)O)cc3)ccc21 | -1.49% (inactive) | –
C=CC(=O)OCC(C)OCC(C)OCC(C)OC(=O)C=C (stereo not given) | 2.69% (inactive) | –
CCCC[C@H]1CN(CC2CCOCC2)C(=O)OC12CCN(C1(C)CCN(C(=O)c3c(C)ncnc3C)CC1)CC2 | -0.273% (inactive) | –
C=CCCCCCC | -0.544% (inactive) | –
CCN(CC)CCc1nc(-c2ccccc2)no1 | 5.93% [at 32.5 µM] (inactive) | –
CC1=CCC(C(C)C)C=C1 (stereo not given) | -1.05% (inactive) | –
CC(=O)CC(=O)c1ccccc1 | -0.843% [at 95 µM] (inactive) | –
O=C(O)Cc1sc(-c2ccccc2)nc1-c1ccc(Cl)cc1 | – | 10.6 µM (active)
N=C(N=C(N)N)N1CCOCC1 | -1.22% [at 32.5 µM] (inactive) | –
CCCCCCCCCCCCC(=O)O | -0.939% [at 95 µM] (inactive) | –
CCN(CC)CCOc1ccc2c(c1)C(=O)c1cc(OCCN(CC)CC)ccc1-2 | 3.62% (inactive) | –
Cc1ccc(C)o1 | 0.332% [at 95 µM] (inactive) | –

Compound | activation | Potency
CCCCCCCC/C=C\CCCCCCCC(N)=O | -0.459% (inactive) | –
CN1CCC(OC(c2ccccc2)c2ccccc2)CC1 | -0.329% [at 32.5 µM] (inactive) | –
CCCCCCCCCC=O | -0.945% (inactive) | –
Cc1occc1S | 0.658% (inactive) | –
COc1ccc(OC)c(OC)c1 | -0.552% (inactive) | –
COc1ccc(C(C)=O)cc1 | -0.389% [at 95 µM] (inactive) | –
CCCCCCOC(=O)CCC | -0.937% (inactive) | –
CC(C)(C)C1CCCCC1O (stereo not given) | -0.777% (inactive) | –
CCCCCC(CO)CCC (stereo not given) | -0.0396% (inactive) | –
O=C(CC(=O)c1ccccc1)c1ccccc1 | – | 65.7 µM (active)
O=C(CCN1CCN2CCCC2C1)N1c2ccccc2Sc2ccc(Cl)cc21 (stereo not given) | -1.29% (inactive) | –
CC(=O)c1ccc2c(c1)[C@H](NC(=O)c1ccc(F)cc1)[C@@H](O)C(C)(C)O2 | 2.16% (inactive) | –
CN1CCC(=C2c3ccccc3C=Cc3ccccc32)CC1 | -0.227% (inactive) | –
Oc1ccc(Sc2ccc(O)cc2)cc1 | 4.34% (inactive) | –
CCCCOc1ccc(CC(=O)NO)cc1 | 3.21% [at 32.5 µM] (inactive) | –
CCCCCc1ccc(N)cc1 | 0.634% (inactive) | –
CC(C)(C)c1cc(CCC(=O)OCC(COC(=O)CCc2cc(C(C)(C)C)c(O)c(C(C)(C)C)c2)(COC(=O)CCc2cc(C(C)(C)C)c(O)c(C(C)(C)C)c2)COC(=O)CCc2cc(C(C)(C)C)c(O)c(C(C)(C)C)c2)cc(C(C)(C)C)c1O | -0.926% [at 32.5 µM] (inactive) | –
Cc1cc(CC(=O)O)c(C)n1-c1ccc(Cl)cc1 | 6.7% (inactive) | –
O=c1[nH]cnc2ccccc12 | 2.45% [at 95 µM] (inactive) | –
CCOC(=O)CC(=O)c1cc(F)c(Cl)nc1Cl | -0.039% [at 95 µM] (inactive) | –
